# Laboratory results from paper PMC7862700, “An all-to-all approach to the identification of sequence-specific readers for epigenetic DNA modifications on cytosine”.
# Experiments:
# Assay in all cases: DAPPL (digital affinity profiling via proximity ligation, sequencing); 10 mM Tris-HCl pH 7.5, 50 mM NaCl, 1 mM DTT, 4% glycerol, room temperature, 30 min; GST-TFs on glutathione beads, 16-mer random dsDNA library, 0.1% formaldehyde crosslink after washing; high values mean tight binding
# Settings in all cases: protein: recombinant; tags: N-terminal GST; dsDNA, one strand shown
# ELF4 = ELF4 (Homo sapiens, UniProt Q99607 1-663)
# Sequence of ELF4 (Q99607 whole entry, the tested form may be a part): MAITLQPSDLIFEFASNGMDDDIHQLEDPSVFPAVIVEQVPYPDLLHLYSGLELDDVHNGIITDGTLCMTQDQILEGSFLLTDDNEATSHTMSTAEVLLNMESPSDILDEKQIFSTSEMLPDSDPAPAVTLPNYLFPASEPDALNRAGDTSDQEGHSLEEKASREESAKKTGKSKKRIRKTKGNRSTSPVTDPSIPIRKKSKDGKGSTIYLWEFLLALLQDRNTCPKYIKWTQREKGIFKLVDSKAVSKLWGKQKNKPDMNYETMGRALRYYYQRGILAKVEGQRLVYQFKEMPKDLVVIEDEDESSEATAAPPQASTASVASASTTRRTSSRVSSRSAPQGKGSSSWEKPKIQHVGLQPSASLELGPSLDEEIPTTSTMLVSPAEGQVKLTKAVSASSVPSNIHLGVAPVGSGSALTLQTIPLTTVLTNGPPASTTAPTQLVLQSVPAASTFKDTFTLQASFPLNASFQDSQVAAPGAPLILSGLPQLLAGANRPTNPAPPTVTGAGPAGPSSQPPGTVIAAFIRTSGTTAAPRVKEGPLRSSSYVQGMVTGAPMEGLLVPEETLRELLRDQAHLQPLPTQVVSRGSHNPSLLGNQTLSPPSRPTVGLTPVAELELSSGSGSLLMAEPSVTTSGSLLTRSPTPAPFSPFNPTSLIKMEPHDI
# Summary of the method: (§1)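 Sequencing on an Illumina NextSeq500 followed washing, crosslinking with 0.1% formaldehyde, proximity ligation (BsaI/T4 ligase, 1 h, 37 °C) and PCR amplification of pools that had been incubated for 30 min at room temperature with 200 nmole of a random double-stranded 16-mer DNA library in Tris/NaCl/DTT/glycerol buffer. Each pool held DNA-barcoded human transcription factors, expressed in yeast as GST fusions and captured on glutathione beads, plus a tag-only sample. Binding signal is a hexamer's read frequency for a factor divided by its frequency in the tag-only sample.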
# ELK4 = target: T1, ELK4 (Homo sapiens, UniProt P28324-2 1-405)
# T1 sequence: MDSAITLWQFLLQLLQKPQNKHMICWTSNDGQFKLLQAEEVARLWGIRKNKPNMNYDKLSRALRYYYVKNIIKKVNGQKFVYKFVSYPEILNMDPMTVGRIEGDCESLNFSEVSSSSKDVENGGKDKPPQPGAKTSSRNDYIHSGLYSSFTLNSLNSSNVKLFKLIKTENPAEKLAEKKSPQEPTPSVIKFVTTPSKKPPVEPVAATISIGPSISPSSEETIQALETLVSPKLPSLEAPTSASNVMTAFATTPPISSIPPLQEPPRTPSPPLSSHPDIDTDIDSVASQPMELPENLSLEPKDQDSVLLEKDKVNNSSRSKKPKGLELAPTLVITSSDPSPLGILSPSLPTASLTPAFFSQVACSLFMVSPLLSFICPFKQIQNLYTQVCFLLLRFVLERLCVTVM
# Summary of the method: as §1
# ETV2 = target: T2, ETV2 (Homo sapiens, UniProt O00321 1-342)
# T2 sequence: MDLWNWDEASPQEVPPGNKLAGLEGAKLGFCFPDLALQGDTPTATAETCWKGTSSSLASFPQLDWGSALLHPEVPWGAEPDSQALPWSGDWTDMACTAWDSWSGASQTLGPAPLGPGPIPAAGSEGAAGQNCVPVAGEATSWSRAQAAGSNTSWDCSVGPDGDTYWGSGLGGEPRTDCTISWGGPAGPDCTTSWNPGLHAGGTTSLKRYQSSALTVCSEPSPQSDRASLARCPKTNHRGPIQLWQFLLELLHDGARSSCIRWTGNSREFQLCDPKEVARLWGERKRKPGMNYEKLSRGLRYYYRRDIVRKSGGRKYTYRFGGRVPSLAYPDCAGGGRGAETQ
# Summary of the method: as §1
# ELF3 = target: T3, ELF3 (Homo sapiens, UniProt P78545 1-371)
# T3 sequence: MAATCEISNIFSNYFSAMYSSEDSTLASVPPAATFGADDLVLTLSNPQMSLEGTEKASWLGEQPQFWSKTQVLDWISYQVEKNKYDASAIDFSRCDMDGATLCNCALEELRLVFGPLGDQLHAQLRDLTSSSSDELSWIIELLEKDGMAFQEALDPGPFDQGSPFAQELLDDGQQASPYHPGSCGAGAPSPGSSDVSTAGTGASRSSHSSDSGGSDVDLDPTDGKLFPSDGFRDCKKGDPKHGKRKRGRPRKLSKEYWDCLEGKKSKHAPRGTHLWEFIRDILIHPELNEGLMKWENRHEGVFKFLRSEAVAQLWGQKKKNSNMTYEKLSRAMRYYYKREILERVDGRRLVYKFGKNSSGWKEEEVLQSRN
# Summary of the method: as §1
# ERF = target: T4, ERF (Homo sapiens, UniProt P50548 1-548)
# T4 sequence: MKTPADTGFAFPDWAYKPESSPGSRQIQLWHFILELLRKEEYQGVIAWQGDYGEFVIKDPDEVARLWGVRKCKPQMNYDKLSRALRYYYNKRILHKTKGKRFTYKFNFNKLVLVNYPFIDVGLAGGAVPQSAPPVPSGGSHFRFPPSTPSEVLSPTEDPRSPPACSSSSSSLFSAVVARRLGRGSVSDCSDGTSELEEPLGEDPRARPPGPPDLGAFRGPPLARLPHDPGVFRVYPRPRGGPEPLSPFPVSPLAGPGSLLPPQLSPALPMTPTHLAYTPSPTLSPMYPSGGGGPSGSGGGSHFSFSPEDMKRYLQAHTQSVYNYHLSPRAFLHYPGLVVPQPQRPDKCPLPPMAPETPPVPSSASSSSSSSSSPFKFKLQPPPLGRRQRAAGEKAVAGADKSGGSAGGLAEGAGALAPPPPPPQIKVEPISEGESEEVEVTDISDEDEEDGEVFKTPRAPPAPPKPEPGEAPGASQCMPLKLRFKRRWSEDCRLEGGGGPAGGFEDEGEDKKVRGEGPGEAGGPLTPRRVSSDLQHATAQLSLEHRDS
# Summary of the method: as §1
# ETV3L = target: T5, ETV3L (Homo sapiens, UniProt Q6ZN32 1-361)
# T5 sequence: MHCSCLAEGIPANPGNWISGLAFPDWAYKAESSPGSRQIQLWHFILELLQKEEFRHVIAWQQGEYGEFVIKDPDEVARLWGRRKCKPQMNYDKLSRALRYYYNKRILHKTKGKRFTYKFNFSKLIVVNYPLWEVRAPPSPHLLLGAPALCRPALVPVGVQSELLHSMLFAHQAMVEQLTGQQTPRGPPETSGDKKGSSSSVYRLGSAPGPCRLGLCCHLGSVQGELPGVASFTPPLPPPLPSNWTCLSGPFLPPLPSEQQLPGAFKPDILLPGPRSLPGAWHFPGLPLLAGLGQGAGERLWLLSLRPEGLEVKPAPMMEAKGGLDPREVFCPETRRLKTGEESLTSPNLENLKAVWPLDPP
# Summary of the method: as §1
# ETS2 = target: T6, ETS2 (Homo sapiens, UniProt P15036 1-469)
# T6 sequence: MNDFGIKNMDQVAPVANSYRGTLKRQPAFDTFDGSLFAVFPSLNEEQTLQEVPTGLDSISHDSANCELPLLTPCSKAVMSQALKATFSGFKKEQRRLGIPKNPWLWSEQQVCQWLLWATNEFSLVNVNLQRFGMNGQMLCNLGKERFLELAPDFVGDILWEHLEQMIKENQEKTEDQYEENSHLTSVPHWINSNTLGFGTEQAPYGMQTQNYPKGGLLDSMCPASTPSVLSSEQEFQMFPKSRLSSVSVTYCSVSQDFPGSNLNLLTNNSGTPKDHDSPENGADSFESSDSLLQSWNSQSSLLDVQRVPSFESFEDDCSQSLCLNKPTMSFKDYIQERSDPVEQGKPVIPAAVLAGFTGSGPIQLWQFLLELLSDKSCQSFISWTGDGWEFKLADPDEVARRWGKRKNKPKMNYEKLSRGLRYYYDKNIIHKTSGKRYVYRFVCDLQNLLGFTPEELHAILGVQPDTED
# Summary of the method: as §1
# ETV7 = target: T7, ETV7 (Homo sapiens, UniProt Q9Y603 1-341)
# T7 sequence: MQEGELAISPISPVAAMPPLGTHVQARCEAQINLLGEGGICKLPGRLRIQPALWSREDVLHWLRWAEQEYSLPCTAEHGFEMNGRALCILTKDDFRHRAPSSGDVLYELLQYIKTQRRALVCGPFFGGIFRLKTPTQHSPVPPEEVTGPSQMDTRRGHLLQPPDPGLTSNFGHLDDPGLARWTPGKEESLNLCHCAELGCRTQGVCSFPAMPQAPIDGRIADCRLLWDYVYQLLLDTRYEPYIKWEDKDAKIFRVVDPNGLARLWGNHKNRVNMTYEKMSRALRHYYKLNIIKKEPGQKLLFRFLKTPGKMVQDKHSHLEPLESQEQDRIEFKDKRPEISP
# Summary of the method: as §1
# ETV3 = target: T8, ETV3 (Homo sapiens, UniProt P41162-2 1-143)
# T8 sequence: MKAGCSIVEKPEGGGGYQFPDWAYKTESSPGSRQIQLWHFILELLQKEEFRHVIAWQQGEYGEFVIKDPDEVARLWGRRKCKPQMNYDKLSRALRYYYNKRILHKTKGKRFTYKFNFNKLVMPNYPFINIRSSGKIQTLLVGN
# Summary of the method: as §1
# ETV6 = ETV6 (Homo sapiens, UniProt P41212 1-452)
# Sequence of ETV6 (P41212 whole entry): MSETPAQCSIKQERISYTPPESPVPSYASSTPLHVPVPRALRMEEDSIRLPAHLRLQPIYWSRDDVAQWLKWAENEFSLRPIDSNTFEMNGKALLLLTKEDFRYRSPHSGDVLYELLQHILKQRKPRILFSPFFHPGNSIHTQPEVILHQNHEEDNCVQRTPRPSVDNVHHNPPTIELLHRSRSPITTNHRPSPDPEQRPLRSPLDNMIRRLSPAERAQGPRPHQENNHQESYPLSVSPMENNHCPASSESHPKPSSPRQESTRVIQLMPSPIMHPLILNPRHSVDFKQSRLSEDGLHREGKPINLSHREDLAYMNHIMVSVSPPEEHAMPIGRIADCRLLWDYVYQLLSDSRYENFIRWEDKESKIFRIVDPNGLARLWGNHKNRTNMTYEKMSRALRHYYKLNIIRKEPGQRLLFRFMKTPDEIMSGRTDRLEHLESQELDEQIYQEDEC
# Summary of the method: as §1
sequence,measurement,setting,value
TGGCCA,binding signal,ELF4,"1.13 fold enrichment (6-mer frequency, TF over GST control)"
same,binding signal,ELK4,"1.08 fold enrichment (6-mer frequency, TF over GST control)"
same,binding signal,ETV2,"1.02 fold enrichment (6-mer frequency, TF over GST control)"
same,binding signal,ELF3,"1.04 fold enrichment (6-mer frequency, TF over GST control)"
same,binding signal,ERF,"1.06 fold enrichment (6-mer frequency, TF over GST control)"
same,binding signal,ETV3L,"1.04 fold enrichment (6-mer frequency, TF over GST control)"
same,binding signal,ETS2,"1.07 fold enrichment (6-mer frequency, TF over GST control)"
same,binding signal,ETV7,"1.09 fold enrichment (6-mer frequency, TF over GST control)"
same,binding signal,ETV3,"1 fold enrichment (6-mer frequency, TF over GST control)"
same,binding signal,ETV6,"1.09 fold enrichment (6-mer frequency, TF over GST control)"
